Several values for one entry are separate records, joined by “and”; a condition that tells them apart may be missing. Identical values can stand only once. Results filed as inconclusive are left out. Entries that show only a call come without a potency. The source holds several records for some structures; these can differ, active in one and inactive in another. Activity calls are given as the source filed them. The call rests on the fitted dose curve; in most records, active means well fitted curve in the direction sought with a large enough effect in the repeat runs; inconclusive means weak or mixed curves; inactive means no such curve, though single readings can be large; an effect the other way counts as inactive or inconclusive.
Assay: qHTS assay to identify small molecule antagonists of the retinoid acid receptor (RAR) signaling pathway - cell viability counter screen (AID 1159551); further: nearly all actives have a fitted effect of over 35% in size
Settings: C3RL4 cells viability, ATP luminescence (CellTiter-Glo), 6 h; series mostly up to 92.4 µM
How it was run: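 Seed C3RL4 cells; next day add compound, then retinol to 1 uM final; incubate 6 h at 37 C; add CellTiter-Glo; read luminescence after 30 min at RT.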
Potency means the concentration at half of the fitted maximal effect.

Structure (SMILES) | Potency
FC(F)C(F)(F)OCC(Cn1cncn1)c1ccc(Cl)cc1Cl (stereo not drawn) | inactive
COC(=O)c1ccccc1S(=O)(=O)NC(=O)Nc1nc(C)nc(OC)n1 | inactive
O=C(NC(=O)c1ccccc1Cl)Nc1ccc(OC(F)(F)F)cc1 | inactive
CC(Cc1ccccc1)N(C)Cc1ccco1 (stereo not drawn) | inactive
CSSC | inactive
Nc1ccc(N=Nc2ccccc2)cc1 | inactive
Nc1nc(N)nc(Cl)n1 | inactive
O=C(Nc1ccc(F)cc1F)c1cccnc1Oc1cccc(C(F)(F)F)c1 | inactive
COP(=S)(OC)Oc1nc(Cl)c(Cl)cc1Cl | inactive
ClSC(Cl)(Cl)Cl | inactive
CCN(CC)C(=O)N[C@@H]1C=C2c3cccc4[nH]cc(c34)C[C@@H]2N(C)C1 | inactive
CCC[CH2][Sn]([CH2]CCC)([CH2]CCC)[CH2]CCC | 43.3 µM (active)
CNC(=O)CSP(=O)(OC)OC | inactive
Clc1cc(Cl)c(-c2cc(Cl)c(Cl)cc2Cl)cc1Cl | inactive
CCCCON=O | inactive
CC(C)NCC(O)c1ccccc1Cl (stereo not drawn) | inactive
C[C@H]1[C@H](c2ccc(Cl)cc2)SC(=O)N1C(=O)NC1CCCCC1 | inactive
C#CCO | inactive
Cc1cc2c3c(c1)C(c1ccccc1)=N[C@@H](NC(=O)c1ccncc1)C(=O)N3CC2 | inactive
COc1ccc(Cc2nccc3cc(OC)c(OC)cc23)cc1OC | inactive

Structure (SMILES) | Potency
BrCCCBr | inactive
N#Cc1ccc(N(CC(N)=O)CC(F)(F)F)cc1C(F)(F)F | inactive
CCNc1nc(NC(C)C(C)C)nc(SC)n1 (stereo not drawn) | inactive
O=[N+]([O-])c1cccc2cccc([N+](=O)[O-])c12 | inactive
COCCC#N | inactive
CCCCCCCCCCCCCCn1cc[n+](C)c1 | 54.6 µM (active) and 60.4 µM (active)
C[N+]1(C)[C@@H]2CC[C@H]1CC(OC(=O)C(CO)c1ccccc1)C2 (stereo partly drawn) | inactive
C=CC(=C)C | inactive
O=C(N[C@H]1N=C(c2ccccc2F)c2cccc3c2N(CC3)C1=O)c1cc2ccccc2[nH]1 | inactive
Cc1ccn2nc(S(=O)(=O)Nc3c(F)cccc3F)nc2n1 | inactive
O=[N+]([O-])c1ccccc1-c1ccccc1 | inactive
CN1[C@@H]2CC[C@H]1CC(O)C2 (stereo partly drawn) | inactive
CN | inactive
CC(C)=CCN1CC[C@@]2(C)c3cc(O)ccc3C[C@@H]1[C@@H]2C | inactive
CC1CN1 (stereo not drawn) | inactive
CC(Cc1ccc2c(c1)OCO2)NO (stereo not drawn) | inactive
O=[N+]([O-])c1ccc(CCl)cc1 | inactive
CC1CCCC1 | inactive
Oc1ccc([C@H]2CNCc3c2ccc(O)c3O)cc1O | inactive

Assay: qHTS assay to identify small molecule antagonists of the retinoic acid receptor (RAR) signaling pathway (AID 1159552; further: nearly all actives have a fitted effect of over 50% in size)
Settings: C3RL4 RARE luciferase reporter, retinol-stimulated, 6 h; series mostly up to 92.4 µM
How it was run: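 Antagonism of retinol-induced RARE reporter activity was measured in C3RL4 cells. Exposure to compounds and 1 uM final retinol lasted 6 hr at 37 C, with luminescence as endpoint.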

Structure (SMILES) | Potency
FC(F)C(F)(F)OCC(Cn1cncn1)c1ccc(Cl)cc1Cl (stereo not drawn) | 24.2 µM (active)
COC(=O)c1ccccc1S(=O)(=O)NC(=O)Nc1nc(C)nc(OC)n1 | inactive
O=C(NC(=O)c1ccccc1Cl)Nc1ccc(OC(F)(F)F)cc1 | inactive
CC(Cc1ccccc1)N(C)Cc1ccco1 (stereo not drawn) | inactive
CSSC | inactive
Nc1ccc(N=Nc2ccccc2)cc1 | inactive
Nc1nc(N)nc(Cl)n1 | inactive
O=C(Nc1ccc(F)cc1F)c1cccnc1Oc1cccc(C(F)(F)F)c1 | inactive
COP(=S)(OC)Oc1nc(Cl)c(Cl)cc1Cl | inactive
ClSC(Cl)(Cl)Cl | inactive
CCN(CC)C(=O)N[C@@H]1C=C2c3cccc4[nH]cc(c34)C[C@@H]2N(C)C1 | inactive
CCC[CH2][Sn]([CH2]CCC)([CH2]CCC)[CH2]CCC | 9.69 µM (active)
CNC(=O)CSP(=O)(OC)OC | inactive
Clc1cc(Cl)c(-c2cc(Cl)c(Cl)cc2Cl)cc1Cl | inactive
CCCCON=O | inactive
CC(C)NCC(O)c1ccccc1Cl (stereo not drawn) | inactive
C[C@H]1[C@H](c2ccc(Cl)cc2)SC(=O)N1C(=O)NC1CCCCC1 | inactive
C#CCO | inactive
Cc1cc2c3c(c1)C(c1ccccc1)=N[C@@H](NC(=O)c1ccncc1)C(=O)N3CC2 | inactive
COc1ccc(Cc2nccc3cc(OC)c(OC)cc23)cc1OC | inactive

Structure (SMILES) | Potency
BrCCCBr | inactive
N#Cc1ccc(N(CC(N)=O)CC(F)(F)F)cc1C(F)(F)F | inactive
CCNc1nc(NC(C)C(C)C)nc(SC)n1 (stereo not drawn) | inactive
O=[N+]([O-])c1cccc2cccc([N+](=O)[O-])c12 | 54.7 µM (active)
COCCC#N | inactive
CCCCCCCCCCCCCCn1cc[n+](C)c1 | 13.7 µM (active) and 24.1 µM (active) and inactive
C[N+]1(C)[C@@H]2CC[C@H]1CC(OC(=O)C(CO)c1ccccc1)C2 (stereo partly drawn) | inactive
C=CC(=C)C | inactive
O=C(N[C@H]1N=C(c2ccccc2F)c2cccc3c2N(CC3)C1=O)c1cc2ccccc2[nH]1 | inactive
Cc1ccn2nc(S(=O)(=O)Nc3c(F)cccc3F)nc2n1 | inactive
O=[N+]([O-])c1ccccc1-c1ccccc1 | inactive
CN1[C@@H]2CC[C@H]1CC(O)C2 (stereo partly drawn) | inactive
CN | inactive
CC(C)=CCN1CC[C@@]2(C)c3cc(O)ccc3C[C@@H]1[C@@H]2C | inactive
CC1CN1 (stereo not drawn) | inactive
CC(Cc1ccc2c(c1)OCO2)NO (stereo not drawn) | inactive
O=[N+]([O-])c1ccc(CCl)cc1 | inactive
CC1CCCC1 | inactive
Oc1ccc([C@H]2CNCc3c2ccc(O)c3O)cc1O | inactive
